According to the supplement of paper PMC11150407:
The campaign covered roughly 2,100 compounds. About 180 (8.6%) showed an effect of 50% or more. This is one part of a sample in which strong results are shown more often than they occur.

Each compound was assayed on MOLM1 and UCSD/AML1 (averaged) (assay: cell viability relative to DMSO control (POC); higher = less growth inhibition). Conditions: 1 µM; 72 h.
Method: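 Primary viability screen in the 3q26 EVI1-high AML cell lines MOLM1 and UCSD/AML1 (1.5e3 cells/well, 384-well), compounds at 1 uM for 72 h. ATP CellTiter-Glo read-out given as percent of viable cells over DMSO control (POC), averaged over duplicates. DMSO was the negative control and 5 uM etoposide the positive control. This mapping covers the MicroSource Spectrum and Selleck anticancer libraries (drug names).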

| Structure (SMILES) | cell viability |
| --- | --- |
| C=CCSCC=C | 97.3% |
| CCCc1cc(OC)c2c(c1)OCO2 | 90.2% |
| C[C@H](NC(=O)Cc1cc(F)cc(F)c1)C(=O)N[C@@H]1C(=O)N(C)c2ccccc2-c2ccccc21 | 101% |
| COC1=C(OC)C(=O)C(C/C=C(\C)CC/C=C(\C)CC/C=C(\C)CC/C=C(/C)CC/C=C(\C)CC/C=C(\C)CC/C=C(\C)CC/C=C(\C)CC/C=C(\C)CCC=C(C)C)=C(C)C1=O | 85.7% |
| COc1c(C)c2c(c(O)c1C/C=C(\C)CCC(=O)O)C(=O)OC2 | 44% |
| COc1c(C)c2c(c(O)c1C/C=C(\C)CCC(=O)O)C(=O)OC2 [Mycophenolic (Mycophenolate)] | 42.4% |
| COc1c(C)c2c(c(O)c1C/C=C(\C)CCC(=O)OCCN1CCOCC1)C(=O)OC2 [Mycophenolate mofetil (CellCept)] | 53% |
| C=C[C@@]1(C)CC(=O)[C@@]2(O)[C@](C)(O1)[C@@H](O)[C@@H](O)C1C(C)(C)CC[C@H](O)[C@@]12C (stereo partly specified) | 98.8% |
| COc1ccc(C(=O)O)c(O)c1OC | 97.8% |
| COc1ccc([C@H]2COc3c(ccc(O)c3OC)C2)c(OC)c1O | 116% |
| CC(C=CC(=O)NO)=CC(C)C(=O)c1ccc(N(C)C)cc1 (stereo unspecified) [Trichostatin A (TSA)] | 1.52% |
| O=C(Cn1ccnc1[N+](=O)[O-])NCCO | 94.5% |
| Cc1csc(-c2nnc(Nc3ccc(Oc4ncccc4-c4ccnc(N)n4)cc3)c3ccccc23)c1 | 51.5% |
| CN(C)c1ccc(C(=C2C=CC(=[N+](C)C)C=C2)c2ccc(N(C)C)cc2)cc1 | 0.942% |
| N=C1C=CC(=C(c2ccc(N)cc2)c2ccc(N)cc2)C=C1 | 82.5% |
| CCCCCCCCCCCCCc1ccco1 | 97.1% |
| C[C@H](CCC(=O)O)[C@H]1CC[C@H]2[C@@H]3CC[C@@H]4CCCC[C@]4(C)[C@H]3CC[C@]12C | 98.9% |
| C[C@@H]1O[C@@H](O[C@H]2[C@H](O[C@H]3CC[C@@]4(C)[C@@H](CC[C@]5(C)[C@@H]4CC=C4[C@@H]6CC(C)(C)CC[C@]6(C(=O)O[C@@H]6O[C@H](CO[C@@H]7O[C@H](CO)[C@@H](O[C@@H]8O[C@@H](C)[C@H](O)[C@@H](O)[C@H]8O)[C@H](O)[C@H]7O)[C@@H](O)[C@H](O)[C@H]6O)CC[C@]45C)[C@]3(C)CO)OC[C@H](O)[C@@H]2O)[C@H](O)[C@H](O)[C@H]1O | 89.5% |
| COCC[n+]1c2c(n(Cc3cnccn3)c1C)C(=O)c1ccccc1C2=O [YM155 (Sepantronium Bromide)] | 3.93% |
| CC(C)CCC[C@@H](C)[C@H]1CC[C@H]2[C@@H]3CC=C4CC(=O)CC[C@]4(C)[C@H]3CC[C@]12C | 87.5% |
| COC(=O)c1c(OC)cc2c(c1C)Oc1c(Cl)c(O)c(Cl)c(C)c1C(=O)O2 | 107% |
| OC(Cn1cncn1)(Cn1cncn1)c1ccc(F)cc1F | 95.1% |
| Cc1c(NC(=O)OC[C@@H]2COCCN2)cn2ncnc(Nc3ccc4c(cnn4Cc4cccc(F)c4)c3)c12 | 119% |
| C=C1C2CC[C@@]3(C)[C@H](c4ccoc4)OC(=O)C[C@]13O[C@H]1CC(=O)C(C)(C)[C@H](C(O)C(=O)OC)[C@@]21C (stereo partly specified) | 99.4% |
| CC(C)C[C@H](NC(=O)CNC(=O)c1cc(Cl)ccc1Cl)B(O)O [Ixazomib (MLN2238)] | 1.39% |
| O=C(CNC(=O)c1ccc(Cl)cc1)NO | 107% |

| Structure (SMILES) | cell viability |
| --- | --- |
| CC(C)C[C@H](NC(=O)CNC(=O)c1cc(Cl)ccc1Cl)B1OC(=O)C(CC(=O)O)(CC(=O)O)O1 | 1.16% |
| CC(=O)Oc1ccc2c(c1)CC[C@@H]1[C@@H]2CC[C@]2(C)[C@@H](OC(C)=O)CC[C@@H]12 | 87.5% |
| O=C(O)Cc1cc(I)c(Oc2cc(I)c(O)c(I)c2)c(I)c1 | 97.8% |
| CC(=O)O[C@@H]1C[C@H]2C(C)(C)C(=O)C=C[C@]2(C)[C@H]2CC[C@@]3(C)[C@H](c4ccoc4)OC(=O)[C@H]4O[C@]43[C@@]21C | 82.8% |
| COC1(C)CCC2OC2(C)CCC2C1CC2(C)C (stereo unspecified) | 102% |
| CC(C)=CCC[C@](C)(O)C1CC=C(C)CC1 (stereo partly specified) | 105% |
| COc1cc2nccc(Oc3ccc(NC(=O)Nc4cc(C)on4)c(Cl)c3)c2cc1OC [Tivozanib (AV-951)] | 31.8% |
| COc1cc2nccc(Oc3ccc(NC(=O)NC4CC4)c(Cl)c3)c2cc1C(N)=O [E7080 (Lenvatinib)] | 58% |
| O=C(Oc1cc(O)cc2c1C[C@@H](OC(=O)c1cc(O)c(O)c(O)c1)[C@@H](c1cc(O)c(O)c(O)c1)O2)c1cc(O)c(O)c(O)c1 | 104% |
| Cc1cc(O)c(C=O)c2c1C(=O)Oc1c(COC(=O)/C=C/C(=O)O)c(O)c(C(=O)O)c(C)c1O2 | 104% |
| Cc1ccc2c(=O)c3cccc(CC(=O)O)c3oc2c1C | 99.8% |
| Cc1coc2c1C(=O)C(=O)c1c-2ccc2c1CCCC2(C)C | 118% |
| C=CC(C1=CC(=O)C=CC1=O)c1ccccc1 (stereo unspecified) | 103% |
| C=CC(C1=CC(=O)C(OC)=CC1=O)c1ccccc1 (stereo unspecified) | 79.2% |
| C=C[C@@H](C1=CC(=O)C(OC)=C(OC)C1=O)c1ccccc1 | 8.05% |
| CC1=C2C(O)C(=O)OC3CC4C(C)(C)C(=O)C=C[C@]4(C)C(CC1)[C@]23C (stereo partly specified) | 89.3% |
| COc1ncc(-c2ccc3nccc(-c4ccnnc4)c3c2)cc1NS(=O)(=O)c1ccc(F)cc1F | 12.4% |
| CCCS(=O)(=O)Nc1ccc(F)c(C(=O)c2c[nH]c3ncc(-c4ccc(Cl)cc4)cc23)c1F [Vemurafenib (PLX4032)] | 114% |
| COc1ccc2c(C)cc(=O)oc2c1 | 110% |
| COC(=O)CC1C(C)(C)C(OC(C)=O)[C@@H]2[C@@H](OC(C)=O)[C@]34O[C@@]2(O)[C@]1(C)C3CC[C@]1(C)C4=CC(=O)O[C@H]1c1ccoc1 (stereo partly specified) | 83.6% |
| O=C(OCC(O)CO)c1ccccc1Nc1ccnc2cc(Cl)ccc12 (stereo unspecified) | 104% |
| O=C(NOC[C@H](O)CO)c1ccc(F)c(F)c1Nc1ccc(I)cc1F | 49.5% |
| O=C(NOCC1CC1)c1ccc(F)c(F)c1Nc1ccc(I)cc1Cl | 33.2% |
| NC(C(=O)O)C(O)C(=O)O (stereo not drawn) [d,l-threo-3-HYDROXYASPARTIC ACID] | 129% |
| CC(=O)OC1CCC2(C)C(=CCC3C2CCC2(C)C(C(C)CCCC(C)C)CCC32)C1 (stereo unspecified) | 97.3% |
